# Screening data deposited in PubChem by several laboratories.
# NCOA1 inh: inhibitors of human steroid receptor coactivator 1 (SRC1); HEK293 GAL4-SRC1 luciferase reporter, luminescence; inhibition, % at 3.6 µM; 360,000 tested, 0.12% active; AID 588354;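 active = inhibition above the campaign mean plus 3 SD, with each screening campaign given its own cutoff, cut at about 60% in these data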;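 also: 0% = DMSO treated cells and 100% = gossypol at 36 µM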
# SRC2 inh: inhibits human steroid receptor coactivator 2; HEK293 GAL4-SRC2 luciferase reporter, luminescence; inhibition, % at 9 µM; 370,000 tested, 0.17% active;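 active = inhibition above the mean inhibition of all tested compounds plus 3 SD, set per campaign, cut at about 52% in these data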;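 also: 0% = DMSO treated cells and 100% = cells given Gossypol at 36 µM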
# COUP-TFII inh: blocks human COUP-TFII nuclear receptor; inhibition, % at 8.6 µM; AID 686940; 370,000 tested, 0.7% active; HEK293T NGFI-A luciferase reporter, luminescence; P24468;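 active = inhibition above a per-plate cutoff, mean inhibition of test wells between control levels plus 3 SD, cut at about 38% in these data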;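 also: cells cotransfected with COUP-TFII expression vector driving the NGFI-A reporter; 0% = median of COUP-TF2 test wells and 100% = reporter-only cells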
# NCOA3 inh: inhibits human SRC3 coactivator | Q9Y6Q9 | HEK293 GAL4-SRC3 luciferase reporter, luminescence | inhibition, % at 3.6 µM | 360,000 tested, 0.17% active | AID 588352;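 active = inhibition above a per-campaign cutoff, the mean of all compounds plus 3 SD, cut at about 60% in these data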;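 also: 0% = DMSO-treated cells and 100% = gossypol-treated cells at 36 µM; higher means less SRC3-driven luciferase light from the GAL4 reporter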
# Gli-Sufu antag: antagonists of Gli-Sufu signaling; Sufu-KO-LIGHT fibroblasts, Gli luciferase reporter luminescence; inhibition, % at 5 µM; 340,000 tested, 0.74% active;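 active = inhibition above about 55%, limit read from the data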;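 also: 0% = DMSO-treated cells and 100% = wells with medium but no cells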
# LRH-1 inv ag: NR5A2 inverse agonism in reporter assay | O00482 | HEK293T StAR-luciferase reporter, LRH-1 transfected, 24 h | inhibition, % at 3.6 µM | 360,000 tested, 0.13% active;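 active = inhibition above the mean inhibition of all tested compounds plus 3 SD, cut at about 73% in these data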;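 also: 0% = DMSO wells and 100% = reporter-only cells lacking LRH-1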
# Target sequence (O00482 whole entry, looked up): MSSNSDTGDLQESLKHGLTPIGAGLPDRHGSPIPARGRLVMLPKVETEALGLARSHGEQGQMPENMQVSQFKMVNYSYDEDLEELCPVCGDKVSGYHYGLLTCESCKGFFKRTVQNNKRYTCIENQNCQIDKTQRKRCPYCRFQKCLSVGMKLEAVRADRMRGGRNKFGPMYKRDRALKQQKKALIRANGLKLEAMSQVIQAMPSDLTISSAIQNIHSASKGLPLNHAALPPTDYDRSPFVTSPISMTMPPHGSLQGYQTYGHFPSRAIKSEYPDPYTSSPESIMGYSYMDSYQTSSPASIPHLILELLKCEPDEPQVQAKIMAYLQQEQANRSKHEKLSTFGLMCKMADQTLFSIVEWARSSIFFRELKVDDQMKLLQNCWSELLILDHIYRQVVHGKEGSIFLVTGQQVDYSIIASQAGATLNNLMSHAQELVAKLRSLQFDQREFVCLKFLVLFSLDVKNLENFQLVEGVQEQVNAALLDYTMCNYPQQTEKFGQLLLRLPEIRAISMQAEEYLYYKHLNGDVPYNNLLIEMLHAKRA
# Gli-Sufu confirm: confirmation of Gli-SUFU pathway antagonists; shares compounds with Gli-Sufu antag; Sufu-KO-LIGHT cells, Gli luciferase reporter, luminescence; inhibition, % at 5 µM; 2,500 tested, 40% active;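 active = mean inhibition at 5 µM reaching about 45%, limit read from the data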;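 also: plate controls were DMSO-treated cells for no effect and wells lacking cells for full effect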
# Gli cytotox: cytotoxic in Gli-SUFU antagonist counter-screen; 2,500 tested, 32% active; shares compounds with Gli-Sufu antag; Sufu-KO-LIGHT cells cytotoxicity, ATP luminescence; cytotoxicity, % at 5 µM;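 active = mean cytotoxicity at 5 µM above about 25%, limit read from the data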;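 also: cells exposed to compound overnight for roughly 16 to 18 hours; plate controls were DMSO wells with cells for no effect and medium without cells for full effect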
# Wnt3a cs: counter-screen for Gli-SUFU antagonists: Wnt3a reporter inhibition. 2,500 tested, 20% active. AID 651995. inhibition, % at 6.25 µM. Wnt-LIGHT cells, Wnt3a-driven luciferase reporter, luminescence. shares compounds with Gli-Sufu antag;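 active = mean inhibition above about 25%, limit read from the data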
# Starred values were filed as active, the others as inactive; / = not tested or not shown. Compounds with a hit are over-represented: about 1.3% of the library has one in this group of screens.
SMILES,NCOA1 inh,SRC2 inh,COUP-TFII inh,NCOA3 inh,Gli-Sufu antag,LRH-1 inv ag,Gli-Sufu confirm,Gli cytotox,Wnt3a cs
Cc1nc(NC(=O)C(C)(C)C)sc1-c1nc(N)sc1-n1cc(-c2ccccc2)nn1,/,-18.1,4.7,/,/,-37.9,/,/,/
COC(=O)[C@]12C[C@H](CC(=O)NCc3cccc(C(F)(F)F)c3)C(=O)N(Cc3ccc(Cl)cc3Cl)C1=C[C@H](C(C)(C)C)O[C@@H]2C,/,9.3,0.1,/,/,/,/,/,/
CCOC(=O)[C@@]12CCC3=C1N(CCC3)C(=O)[C@H](CC(=O)NCCc1ccccc1OC)C2,/,2.7,14.5,/,/,/,/,/,/
Cn1cc(CNCc2cn[nH]c2-c2ccc(F)cc2)c(-c2ccc3c(c2)OCCO3)n1,-8.6,-5.6,-1.0,14.0,2.3,-3.7,/,/,/
CCCCCCCCN1C(=O)[C@@H](CC(=O)NCc2ccc(C)o2)C[C@@]2(C(=O)OC)C1=C[C@H](C(C)C)O[C@@H]2C1CC1,/,6.5,0.1,/,/,/,/,/,/
CCNC(=S)N1C2CCC1CC(NC(=O)Nc1ccc(C(=O)OCC)cc1)C2 (centres undefined),-9.4,-0.2,-4.6,0.7,-1.4,-14.0,/,/,/
COc1ccc(CCNC(=S)NC(=O)c2cc(OC)c(OC)c(OC)c2)cc1OC,-18.9,14.3,3.8,4.2,50.1,2.8,18.4,8.7,1.6
COc1ccc(CC(=O)Nc2cccc(S(=O)(=O)N3CCCCCC3)c2)cc1OC,27.1,23.2,78.8*,28.7,52.7,51.2,49.4*,25.7*,22.3
COc1ccc2sc(N(CCCN(C)C)C(=O)c3nc4ccccc4s3)nc2c1,-29.0,-18.6,-8.8,-36.1,-1.7,-9.8,/,/,/
Oc1ccc(-c2nc3ccc4ccccc4c3c3c2CCC3)cc1O,-33.1,-2.9,-16.8,-19.4,56.0*,-33.3,11.5,19.8,-26.5
COC(=O)c1cc2c(c3c4cc(C)ccc4n(S(=O)(=O)c4cccc(C)c4)c13)C(=O)N(Cc1ccc(N(C)C)cc1)C2,/,14.1,-12.6,/,/,/,/,/,/
O=C(Nc1cccs1)Nc1c(F)c(F)c(F)c(F)c1F,-18.6,14.9,17.8,4.2,67.1*,5.0,71.8*,27.4*,38.6*
COC(=O)[C@H](C(C)C)N1Cc2nnn(Cc3ccc(C)cc3)c2-c2cc(F)ccc2S1(=O)=O,/,10.0,3.5,/,/,/,/,/,/
Cc1nc2ccc(C(=O)N3CCN(C(=O)OCc4ccccc4)CC3)cc2n1C1CCCC1,/,14.2,12.9,/,/,/,/,/,/
CC(=O)N1CCN(C(=O)c2c(-c3ccccc3)noc2C)CC1,-1.2,-47.3,-1.3,1.1,58.9*,17.6,24.7,8.2,-12.5
CCN1CCN(C(=O)c2c(-c3ccccc3)noc2C)CC1,-75.9,4.2,-1.6,-1.6,25.9,5.2,/,/,/
CCOC(=O)N1CCN(C(=O)c2ccc3c(c2)sc2nc(-c4ccc(OC)cc4)cn23)CC1,-17.8,-5.6,-11.3,-5.8,-2.7,5.6,/,/,/
COC(=O)[C@]12C[C@H](CC(=O)NCc3ccc(C)o3)C(=O)N(Cc3ccccc3)C1=C[C@H](C(C)(C)C)O[C@@H]2C,/,12.4,-0.7,/,/,/,/,/,/
CCOc1ccccc1N1CCN(C(=O)CNC(=O)c2ccc(OC)c(OC)c2)CC1,9.6,0.3,19.9,3.3,71.2*,-2.0,9.9,8.9,-27.1
CCOc1ccc(N(CC(=O)Nc2c(C)n(C)n(-c3ccccc3)c2=O)S(=O)(=O)c2cccs2)cc1,/,-21.4,0.1,/,/,/,/,/,/
CC(=O)Nc1cccc(NC(=O)/C=C/c2ccc(S(=O)(=O)N3CCOCC3)cc2)c1,-9.0,-5.8,1.6,-1.1,-15.5,-5.6,/,/,/
C/C(=N\NC(=O)C1COc2ccccc2O1)c1ccccn1 (centres undefined),2.6,-19.7,21.9,35.5,89.0*,21.9,73.0*,44.3*,52.8*
O=C(NC1CCN(Cc2ccccc2)CC1)C1CCN(S(=O)(=O)c2cccc3cccnc23)CC1,-11.8,-12.9,19.8,-1.4,-14.7,7.3,/,/,/
CCOc1ccc(NC(=O)CCSc2nnc(C)s2)cc1,1.3,-23.2,-0.3,-0.7,53.2,-0.1,17.1,-2.4,3.3
CC(C)(C)c1ccc(OCCCN2CCCC2)cc1,17.9,2.0,-33.8,-1.5,57.4*,17.1,25.1,-2.0,-26.5
SMILES,NCOA1 inh,SRC2 inh,COUP-TFII inh,NCOA3 inh,Gli-Sufu antag,LRH-1 inv ag,Gli-Sufu confirm,Gli cytotox,Wnt3a cs
CCOC(=O)c1sc(NC(=O)c2cccc(S(=O)(=O)N3CCc4ccccc43)c2)c(C#N)c1C,-5.2,24.7,3.5,17.4,73.0*,1.1,78.2*,16.3,72.0*
Cc1ccc(-n2c(SCC(=O)c3ccc(O)c(O)c3)nnc2-c2ccccc2)cc1,/,11.2,-0.7,/,/,/,/,/,/
CC1CCN(S(=O)(=O)c2ccc3c(c2)C(=NO)c2cc(S(=O)(=O)N4CCC(C)CC4)ccc2-3)CC1,-30.5,-5.8,16.1,-7.0,-4.7,-6.1,/,/,/
COc1ccc(S[C@]2(C(=O)N3CCOCC3)CC(=O)N(C(=O)Nc3ccc(C)c(Cl)c3)[C@@H]2c2ccc(OC)cc2)cc1,/,-27.8,13.1,/,/,/,/,/,/
O=C(COC(=O)c1cc(Cl)nc2ccccc12)c1ccc(Cl)cc1,-11.9,-8.6,-3.2,16.5,52.7,-11.7,9.9,22.6,-16.5
CCOc1ccc(C=Nn2c(-c3cccc(OC(C)C)c3)n[nH]c2=S)cc1,/,-0.4,-4.9,/,/,/,/,/,/
Cc1ccccc1NC(=O)CSc1nc2cc3c(cc2cc1C)CCC3,13.6,8.6,9.6,3.6,54.3,8.4,40.0,28.7*,-40.5
Cc1ccc(S(=O)(=O)NCCC2=CCCCC2)cc1C(N)=O,18.2,20.4,7.1,14.2,58.3*,26.7,47.3*,18.6,18.6
CCOC(=O)/C(N=Nc1ccc(C(=O)O)cc1[N+](=O)[O-])=C(\C)O,-10.2,-47.4,14.6,9.9,3.6,-7.1,/,/,/
COc1ccc([C@H]2OC(=O)C[C@H]2C(=O)N2CCN(c3ccccc3Cl)CC2)cc1OC,/,11.9,15.0,/,/,/,/,/,/
O=C(N/N=C/c1ccccc1O)c1cccc(C(F)(F)F)c1,38.7,20.4,-13.2,58.8,66.1*,-8.1,61.8*,35.7*,57.8*
C=CCNC(=O)c1ccccc1NS(=O)(=O)c1ccc(SC)cc1,-1.0,-17.2,-11.4,-11.7,0.1,3.2,/,/,/
O=C(Nc1nc(-c2cccs2)cs1)c1cccc(S(=O)(=O)N2CCCCCC2)c1,-7.4,-1.0,10.4,-20.1,61.1*,-10.7,57.6*,-5.4,-81.1
CCCCC(=O)NC(c1ccc(N(C)C)cc1)c1ccc2cccnc2c1O (centres undefined),46.4,3.3,-30.7,43.8,87.6*,13.0,85.9*,36.8*,93.3*
CC(C)c1ccc(NC(=O)O[C@H]2CC[C@@]34CCCN3C(=O)CCC[C@H]4[C@H]2C)cc1,/,/,13.5,/,/,/,/,/,/
CCC(C(=O)Nc1ccc2c(c1)OCCO2)n1c(=O)[nH]c2ccccc2c1=O (centres undefined),13.7,20.9,-2.8,14.0,52.8,-5.3,22.6,-8.2,48.1*
